Measured values reported in the supplement of paper PMC10849652.
Targets with a hit are over-represented here; the source holds about 7,900 in all. About 0.6% of all pairs of compound and target were hits.

Compound: CC1=C(C2=C(C=C1)C(=O)C3=CC=CC=C3N2CCCN)C
Experiment: log2 fold change, soluble protein after heating vs DMSO (PISA); higher = thermal stabilisation; K562 cells, 10 uM, 30 min; active = over 0.2 and 3.5 SD of the protein, either way, in both replicates (recomputed)
In short: (§1)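 K562 cells at 2×10^6 cells/mL were given 10 μM compound for 30 min. Aliquots then went through 3 min of heating across 48°C-58°C, were pooled, and were extracted in PBS with 0.5% NP-40 at 4°C, and the supernatant after 21,000xg for 90 min was quantified by TMTpro 16plex LC-MS/MS with channel sums equalised. Thermal stability relative to control samples, from duplicates, is given as log2 fold change.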

Chain of UniProt Q9UBN7 (Q9UBN7 whole entry, looked up): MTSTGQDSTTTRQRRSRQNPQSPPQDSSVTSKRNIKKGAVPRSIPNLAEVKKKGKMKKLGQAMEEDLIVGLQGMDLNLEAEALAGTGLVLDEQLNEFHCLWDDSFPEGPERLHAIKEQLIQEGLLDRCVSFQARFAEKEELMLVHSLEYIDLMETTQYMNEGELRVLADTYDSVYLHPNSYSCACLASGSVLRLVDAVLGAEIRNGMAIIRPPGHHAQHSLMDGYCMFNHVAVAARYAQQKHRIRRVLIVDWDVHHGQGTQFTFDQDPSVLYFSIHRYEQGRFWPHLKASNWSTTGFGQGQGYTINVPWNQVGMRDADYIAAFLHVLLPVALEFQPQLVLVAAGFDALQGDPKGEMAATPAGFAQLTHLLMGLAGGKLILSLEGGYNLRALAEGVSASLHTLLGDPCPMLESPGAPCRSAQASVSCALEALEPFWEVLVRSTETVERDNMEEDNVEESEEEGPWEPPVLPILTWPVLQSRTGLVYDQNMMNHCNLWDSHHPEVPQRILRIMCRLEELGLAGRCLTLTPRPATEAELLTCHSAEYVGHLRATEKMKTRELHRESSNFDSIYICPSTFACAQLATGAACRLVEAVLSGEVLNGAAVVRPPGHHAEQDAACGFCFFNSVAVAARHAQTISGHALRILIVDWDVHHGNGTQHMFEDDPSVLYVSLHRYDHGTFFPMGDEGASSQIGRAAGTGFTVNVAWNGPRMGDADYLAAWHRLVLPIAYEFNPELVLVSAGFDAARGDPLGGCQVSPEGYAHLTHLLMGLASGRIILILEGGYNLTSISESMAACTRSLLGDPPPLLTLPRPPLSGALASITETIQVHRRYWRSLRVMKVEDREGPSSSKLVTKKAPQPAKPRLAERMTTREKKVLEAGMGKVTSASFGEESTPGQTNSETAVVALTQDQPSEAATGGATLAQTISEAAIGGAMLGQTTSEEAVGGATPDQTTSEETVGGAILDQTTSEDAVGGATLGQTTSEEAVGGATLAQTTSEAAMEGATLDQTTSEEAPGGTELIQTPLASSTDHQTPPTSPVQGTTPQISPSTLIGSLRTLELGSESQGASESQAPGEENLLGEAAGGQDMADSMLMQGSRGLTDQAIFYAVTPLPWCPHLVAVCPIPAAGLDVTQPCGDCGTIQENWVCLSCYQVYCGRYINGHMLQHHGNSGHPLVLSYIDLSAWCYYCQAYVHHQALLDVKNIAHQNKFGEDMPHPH
Chain of UniProt Q96I24 (Q96I24 whole entry, looked up): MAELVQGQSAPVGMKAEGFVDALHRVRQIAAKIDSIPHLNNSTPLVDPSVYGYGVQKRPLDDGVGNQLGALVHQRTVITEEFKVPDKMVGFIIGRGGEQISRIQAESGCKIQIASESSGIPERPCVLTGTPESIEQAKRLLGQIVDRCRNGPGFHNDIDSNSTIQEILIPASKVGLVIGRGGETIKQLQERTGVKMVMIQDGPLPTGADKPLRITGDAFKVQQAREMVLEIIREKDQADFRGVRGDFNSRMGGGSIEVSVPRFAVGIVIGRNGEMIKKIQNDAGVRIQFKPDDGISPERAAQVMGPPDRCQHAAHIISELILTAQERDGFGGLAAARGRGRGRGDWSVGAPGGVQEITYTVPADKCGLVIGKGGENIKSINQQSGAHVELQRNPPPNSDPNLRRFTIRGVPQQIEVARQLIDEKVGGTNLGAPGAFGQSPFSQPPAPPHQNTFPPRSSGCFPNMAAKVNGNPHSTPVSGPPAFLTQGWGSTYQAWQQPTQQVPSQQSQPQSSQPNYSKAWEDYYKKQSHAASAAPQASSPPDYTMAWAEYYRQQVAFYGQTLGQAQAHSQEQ
Chain of UniProt Q53GQ0 (Q53GQ0 whole entry, looked up): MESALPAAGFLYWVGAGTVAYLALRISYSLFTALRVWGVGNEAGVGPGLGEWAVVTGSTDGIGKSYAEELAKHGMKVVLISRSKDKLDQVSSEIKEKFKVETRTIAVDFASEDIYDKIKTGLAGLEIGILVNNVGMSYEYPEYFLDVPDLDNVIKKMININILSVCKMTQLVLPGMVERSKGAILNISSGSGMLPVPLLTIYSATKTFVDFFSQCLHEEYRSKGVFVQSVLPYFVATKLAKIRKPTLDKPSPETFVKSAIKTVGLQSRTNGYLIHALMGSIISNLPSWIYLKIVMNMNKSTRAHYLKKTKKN
Chain of UniProt P52657 (P52657 whole entry, looked up): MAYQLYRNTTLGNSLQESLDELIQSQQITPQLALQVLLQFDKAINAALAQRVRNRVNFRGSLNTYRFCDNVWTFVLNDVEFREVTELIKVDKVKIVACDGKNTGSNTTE
Chain of UniProt Q02790 (Q02790 whole entry, looked up): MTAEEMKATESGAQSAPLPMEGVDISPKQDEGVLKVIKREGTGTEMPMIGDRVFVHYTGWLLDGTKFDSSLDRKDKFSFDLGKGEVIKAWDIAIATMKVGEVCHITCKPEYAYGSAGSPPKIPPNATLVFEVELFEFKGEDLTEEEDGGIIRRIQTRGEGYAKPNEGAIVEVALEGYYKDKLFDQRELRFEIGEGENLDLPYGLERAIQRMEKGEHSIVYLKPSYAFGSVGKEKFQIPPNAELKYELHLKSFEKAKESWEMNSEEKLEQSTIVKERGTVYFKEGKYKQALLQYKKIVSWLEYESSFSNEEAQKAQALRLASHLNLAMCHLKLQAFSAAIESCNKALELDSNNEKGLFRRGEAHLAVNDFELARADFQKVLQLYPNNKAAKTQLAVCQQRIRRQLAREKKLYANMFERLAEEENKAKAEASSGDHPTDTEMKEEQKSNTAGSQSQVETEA
Chain of UniProt P08236 (P08236 whole entry, looked up): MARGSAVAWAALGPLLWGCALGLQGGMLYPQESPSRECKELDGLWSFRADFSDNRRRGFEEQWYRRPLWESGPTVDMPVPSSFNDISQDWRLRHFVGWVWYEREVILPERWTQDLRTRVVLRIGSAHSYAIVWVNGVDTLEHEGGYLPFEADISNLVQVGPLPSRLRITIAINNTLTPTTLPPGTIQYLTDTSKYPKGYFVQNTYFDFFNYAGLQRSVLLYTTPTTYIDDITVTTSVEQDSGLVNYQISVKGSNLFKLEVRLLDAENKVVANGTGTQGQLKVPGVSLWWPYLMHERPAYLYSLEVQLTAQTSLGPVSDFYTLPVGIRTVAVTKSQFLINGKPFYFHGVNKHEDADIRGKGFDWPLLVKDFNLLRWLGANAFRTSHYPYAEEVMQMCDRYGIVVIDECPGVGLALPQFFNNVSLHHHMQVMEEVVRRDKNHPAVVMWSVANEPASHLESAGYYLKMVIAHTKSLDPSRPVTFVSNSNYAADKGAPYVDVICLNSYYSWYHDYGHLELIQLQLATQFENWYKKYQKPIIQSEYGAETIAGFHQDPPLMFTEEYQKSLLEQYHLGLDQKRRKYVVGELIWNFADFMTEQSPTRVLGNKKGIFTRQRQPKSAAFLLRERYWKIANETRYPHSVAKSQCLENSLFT
Chain of UniProt Q00688 (Q00688 whole entry, looked up): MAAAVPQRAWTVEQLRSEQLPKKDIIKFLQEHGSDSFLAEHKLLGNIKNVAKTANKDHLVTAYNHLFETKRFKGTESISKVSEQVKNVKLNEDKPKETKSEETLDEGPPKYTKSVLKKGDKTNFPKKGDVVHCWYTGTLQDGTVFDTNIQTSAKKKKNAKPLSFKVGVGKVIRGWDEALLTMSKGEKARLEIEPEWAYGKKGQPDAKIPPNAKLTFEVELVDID
Chain of UniProt Q5SSJ5 (Q5SSJ5 whole entry, looked up): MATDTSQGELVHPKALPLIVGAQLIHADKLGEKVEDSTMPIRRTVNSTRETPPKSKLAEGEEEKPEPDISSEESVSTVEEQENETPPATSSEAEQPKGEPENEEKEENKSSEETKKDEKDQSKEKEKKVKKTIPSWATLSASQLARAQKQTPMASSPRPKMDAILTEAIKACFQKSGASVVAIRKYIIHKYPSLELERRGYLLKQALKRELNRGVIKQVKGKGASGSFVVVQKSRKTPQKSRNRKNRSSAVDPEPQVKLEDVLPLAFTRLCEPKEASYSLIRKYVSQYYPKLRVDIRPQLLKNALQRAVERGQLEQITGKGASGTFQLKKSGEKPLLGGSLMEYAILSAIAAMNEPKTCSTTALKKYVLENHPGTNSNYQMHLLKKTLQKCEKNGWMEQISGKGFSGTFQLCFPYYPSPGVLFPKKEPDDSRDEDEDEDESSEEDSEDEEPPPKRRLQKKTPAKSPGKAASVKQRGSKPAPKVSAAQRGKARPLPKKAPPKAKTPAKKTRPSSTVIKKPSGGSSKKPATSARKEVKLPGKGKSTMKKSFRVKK
Chain of UniProt P55084 (P55084 whole entry, looked up): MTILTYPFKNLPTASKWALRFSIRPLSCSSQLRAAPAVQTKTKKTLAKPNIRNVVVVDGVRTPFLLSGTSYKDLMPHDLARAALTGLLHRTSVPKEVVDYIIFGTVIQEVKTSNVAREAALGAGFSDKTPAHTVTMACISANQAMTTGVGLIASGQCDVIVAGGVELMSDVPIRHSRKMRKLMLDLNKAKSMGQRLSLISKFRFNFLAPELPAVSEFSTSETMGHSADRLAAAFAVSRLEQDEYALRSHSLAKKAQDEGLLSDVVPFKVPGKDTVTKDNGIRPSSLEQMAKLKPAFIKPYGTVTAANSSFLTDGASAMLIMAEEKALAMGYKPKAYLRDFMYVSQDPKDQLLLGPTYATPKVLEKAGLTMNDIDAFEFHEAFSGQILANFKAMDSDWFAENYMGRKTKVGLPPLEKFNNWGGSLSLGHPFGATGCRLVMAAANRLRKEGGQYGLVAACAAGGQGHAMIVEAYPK
Chain of UniProt P30519 (P30519 whole entry, looked up): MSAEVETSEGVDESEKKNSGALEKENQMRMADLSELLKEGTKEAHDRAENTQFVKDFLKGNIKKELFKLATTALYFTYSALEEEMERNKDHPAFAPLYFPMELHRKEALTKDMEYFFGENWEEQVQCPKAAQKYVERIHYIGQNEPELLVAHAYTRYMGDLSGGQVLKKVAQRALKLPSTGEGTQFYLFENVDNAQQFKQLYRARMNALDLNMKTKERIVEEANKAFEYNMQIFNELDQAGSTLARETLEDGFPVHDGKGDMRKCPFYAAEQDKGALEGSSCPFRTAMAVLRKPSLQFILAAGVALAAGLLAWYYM

Target	log2 fold change
HADHB (UniProt P55084)	0.104 (inactive)
GDPD1 (UniProt Q8N9F7)	-0.015 (inactive)
HBZ (UniProt P02008)	0.088 (inactive)
FNTA (UniProt P49354)	-0.074 (inactive)
FUBP3 (UniProt Q96I24)	0.387 (active)
FAM91A1 (UniProt Q658Y4)	0.083 (inactive)
GTF3C4 (UniProt Q9UKN8)	-0.041 (inactive)
HSPA8 (UniProt E9PK54)	-0.262 (inactive)
GNPAT (UniProt O15228)	0.024 (inactive)
GTF2A2 (UniProt P52657)	-0.357 (active)
HBA1 (UniProt P69905)	0.127 (inactive)
GDI1 (UniProt P31150)	0.011 (inactive)
HMOX2 (UniProt P30519)	0.012 (inactive)
HMGN2 (UniProt P05204)	0.401 (active)
GYG1 (UniProt P46976)	0.035 (inactive)
FKBP3 (UniProt Q00688)	-0.004 (inactive)
HEATR5B (UniProt Q9P2D3)	0.01 (inactive)
FKBP4 (UniProt Q02790)	0.013 (inactive)

Target	log2 fold change
H2AFX (UniProt P16104)	1.02 (active)
GUSB (UniProt P08236)	-0.077 (inactive)
HDAC6 (UniProt Q9UBN7)	0.021 (inactive)
FBXO42 (UniProt Q6P3S6)	0.086 (inactive)
HP1BP3 (UniProt Q5SSJ5)	-0.387 (active)
GEMIN5 (UniProt Q8TEQ6)	-0.28 (active)
HSD17B12 (UniProt Q53GQ0)	0.031 (inactive)
HNRNPF (UniProt P52597)	-0.087 (inactive)
GALNT2 (UniProt Q10471)	0.007 (inactive)
IFT80 isoform 3 (UniProt Q9P2H3)	0.073 (inactive)
GEMIN6 (UniProt Q8WXD5)	0.03 (inactive)
FDPS (UniProt P14324)	0.083 (inactive)
GNAS (UniProt Q5JWF2)	0.073 (inactive)
GOPC (UniProt Q9HD26)	0.085 (inactive)
FDXR isoform 7 (UniProt P22570)	0.125 (inactive)
HECTD1 (UniProt Q9ULT8)	-0.158 (inactive)
GLUL (UniProt P15104)	-0.058 (inactive)

Compound: CC1=C(C=C(C=C1)NC(=O)C2=CC(=CC=C2)C(C)(C)C#N)NC3=CC4=C(C=C3)N=CN(C4=O)C
Experiment: as above
In short: as §1

Target	log2 fold change
HADHB (UniProt P55084)	0.19 (inactive)
GDPD1 (UniProt Q8N9F7)	0.003 (inactive)
HBZ (UniProt P02008)	0.01 (inactive)
FNTA (UniProt P49354)	-0.035 (inactive)
FUBP3 (UniProt Q96I24)	0.021 (inactive)
FAM91A1 (UniProt Q658Y4)	0.035 (inactive)
GTF3C4 (UniProt Q9UKN8)	-0.025 (inactive)
HSPA8 (UniProt E9PK54)	0.023 (inactive)
GNPAT (UniProt O15228)	-0.03 (inactive)
GTF2A2 (UniProt P52657)	0.009 (inactive)
HBA1 (UniProt P69905)	0.021 (inactive)
GDI1 (UniProt P31150)	0.007 (inactive)
HMOX2 (UniProt P30519)	0 (inactive)
HMGN2 (UniProt P05204)	0.115 (inactive)
GYG1 (UniProt P46976)	0.209 (inactive)
FKBP3 (UniProt Q00688)	0.024 (inactive)
HEATR5B (UniProt Q9P2D3)	0.013 (inactive)
FKBP4 (UniProt Q02790)	0.032 (inactive)

Target	log2 fold change
H2AFX (UniProt P16104)	-0.088 (inactive)
GUSB (UniProt P08236)	-0.013 (inactive)
HDAC6 (UniProt Q9UBN7)	0.016 (inactive)
FBXO42 (UniProt Q6P3S6)	-0.033 (inactive)
HP1BP3 (UniProt Q5SSJ5)	0.03 (inactive)
GEMIN5 (UniProt Q8TEQ6)	0.035 (inactive)
HSD17B12 (UniProt Q53GQ0)	0.094 (inactive)
HNRNPF (UniProt P52597)	0.076 (inactive)
GALNT2 (UniProt Q10471)	-0.003 (inactive)
IFT80 isoform 3 (UniProt Q9P2H3)	-0.023 (inactive)
GEMIN6 (UniProt Q8WXD5)	-0.049 (inactive)
FDPS (UniProt P14324)	-0.061 (inactive)
GNAS (UniProt Q5JWF2)	0.105 (inactive)
GOPC (UniProt Q9HD26)	0.207 (inactive)
FDXR isoform 7 (UniProt P22570)	-0.011 (inactive)
HECTD1 (UniProt Q9ULT8)	0.04 (inactive)
GLUL (UniProt P15104)	-0.008 (inactive)

Compound: CC1=C(C=C(C=C1)NC(=O)C2=CC(=CC=C2)N(C)C)NC(=O)C3=CC=C(C=C3)O
Experiment: as above
In short: as §1

Target	log2 fold change
HADHB (UniProt P55084)	-0.248 (inactive)
GDPD1 (UniProt Q8N9F7)	-0.135 (inactive)
HBZ (UniProt P02008)	-0.074 (inactive)
FNTA (UniProt P49354)	-0.009 (inactive)
FUBP3 (UniProt Q96I24)	-0.018 (inactive)
FAM91A1 (UniProt Q658Y4)	0.034 (inactive)
GTF3C4 (UniProt Q9UKN8)	-0.027 (inactive)
HSPA8 (UniProt E9PK54)	0.034 (inactive)
GNPAT (UniProt O15228)	-0.046 (inactive)
GTF2A2 (UniProt P52657)	-0.029 (inactive)
HBA1 (UniProt P69905)	-0.068 (inactive)
GDI1 (UniProt P31150)	0.012 (inactive)
HMOX2 (UniProt P30519)	-0.06 (inactive)
HMGN2 (UniProt P05204)	0.097 (inactive)
GYG1 (UniProt P46976)	0.035 (inactive)
FKBP3 (UniProt Q00688)	0 (inactive)
HEATR5B (UniProt Q9P2D3)	0.005 (inactive)
FKBP4 (UniProt Q02790)	-0.037 (inactive)

Target	log2 fold change
H2AFX (UniProt P16104)	-0.006 (inactive)
GUSB (UniProt P08236)	-0.014 (inactive)
HDAC6 (UniProt Q9UBN7)	-0.041 (inactive)
FBXO42 (UniProt Q6P3S6)	0.164 (inactive)
HP1BP3 (UniProt Q5SSJ5)	-0.026 (inactive)
GEMIN5 (UniProt Q8TEQ6)	-0.038 (inactive)
HSD17B12 (UniProt Q53GQ0)	0.032 (inactive)
HNRNPF (UniProt P52597)	-0.005 (inactive)
GALNT2 (UniProt Q10471)	-0.035 (inactive)
IFT80 isoform 3 (UniProt Q9P2H3)	0.038 (inactive)
GEMIN6 (UniProt Q8WXD5)	-0.05 (inactive)
FDPS (UniProt P14324)	-0.068 (inactive)
GNAS (UniProt Q5JWF2)	-0.043 (inactive)
GOPC (UniProt Q9HD26)	0.018 (inactive)
FDXR isoform 7 (UniProt P22570)	-0.078 (inactive)
HECTD1 (UniProt Q9ULT8)	-0.068 (inactive)
GLUL (UniProt P15104)	-0.003 (inactive)
